Measured values published in PubChem BioAssay AID652256 (National Center for Advancing Translational Sciences (NCATS), 2013).
This is one part of the list. Calls of active or inactive are those of the source.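 Rule for the calls: active = a half-inhibiting concentration could be measured and was below 100 µM; inactive = the rest.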

Test system: Thioredoxin reductase 1 (TXNRD1), rat
Assay: qHTS Assay for Inhibitors of Mammalian Selenoprotein Thioredoxin Reductase 1 (TrxR1): DTNB Assay
Conditions: purified TrxR1, DTNB reduction, A412
Text: The selenoprotein thioredoxin reductase (TrxR; EC 1.8.1.9) is a FAD containing homodimeric pyridine nucleotide-disulfide oxidoreductase with many cellular roles. Together with NADPH and its prime substrate thioredoxin (Trx), the enzyme forms the core of the Trx system. The mammalian Trx system exerts a wide spectrum of functions including redox regulation, antioxidant defense, regulation of transcription factors as well as support of cell growth and replication. Many of these functions involve the reduction of Trx, which may subsequently reduce a number of different substrates including ribonucleotide reductase, peroxiredoxins or NFkB. Mammalian TrxR itself also has a broad substrate specificity, reducing both protein and non-protein substrates, including low molecular weight compounds such as dehydroascorbate, lipoic acid, ubiquinone, and juglone. In addition, several drugs in clinical use for anticancer treatment are indeed known to target TrxR1. This orthogonal DTNB assay seeks to further characterize cherry picks. NIH Molecular Libraries Probe Production Network [MLPCN] NIH Chemical Genomics Center [NCGC] MLPCN Grant: MH090846 Assay Provider: Elias Arner, Karolinska Institute
15 nM TrxR1 is reduced by 250 microM NADPH in TE buffer [50 mM Tris-HCl (pH 7.5), 2 mM EDTA] in a 96-well microtiter plate. Compounds are then added and incubated for 30 min at 30 degrees C. During compound incubation, NADPH consumption is followed by the decrease in absorbance at 340 nm using a VersaMax microplate reader (Molecular Devices) to determine substrate potential of the compound. DTNB is subsequently added to a final concentration of 2.5 mM, and the formation of TNB- is followed at 412 nm at 30 degrees C to assess inhibitory activity of the compound.

Potency, active:
CC1CCN(C(=O)c2ccc(S(=O)(=O)Cc3cc(F)ccc3F)c([N+](=O)[O-])c2)CC1 317 nM
O=C(/C=C/c1ccco1)Nc1cccc(-c2nc3ccccc3[nH]2)c1 10300 nM
Cc1ccccc1-c1nc(CS(=O)(=O)CC(=O)N2CCc3ccccc3C2)c(C)o1 292 nM
